Results as given in PubChem BioAssay (EPA / NIEHS).
Values joined by “and” are separate entries in the source; they are usually repeats but may differ in a detail not shown here. Equal entries are not always repeated. Results filed as inconclusive are left out. A structure can be active in one record and inactive in another. Active and inactive are the calls of the source. How the source made its calls, unless noted: active means hit-call score of the fitted dose curve at least 0.9, where 1 is the maximum; inactive means score below 0.9.

Assays:
[1] = read-out: Collagen I, COL1A1 (gene 1277); test: BSK_MyoF_CollagenI: BioMAP Diversity Plus: MyoF Assay for Collagen I Biomarker Activity (AID 2284238); conditions: primary human lung fibroblasts
How it was run: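 Multiplexed primary human lung fibroblast system; Collagen I measured by ELISA at 24 h post-dose. Increases are referenced to DMSO.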

[2] = read-out: Collagen III, COL3A1 (gene 1281); test: BSK_MyoF_CollagenIII: BioMAP Diversity Plus: MyoF Assay for Collagen III Biomarker Activity (AID 2284239); conditions: primary human lung fibroblasts
How it was run: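 Compounds are added to primary human lung fibroblasts and left for 24 hours. Collagen III is then quantified by ELISA. Analysis takes DMSO as baseline and fits increases in signal.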

[3] = read-out: Interleukin 17F (IL17F), IL17F (gene 112744); test: BSK_BT_xIL17F: BioMAP Diversity Plus: BT Assay for Interleukin 17F (IL17F) Biomarker Activity (AID 2284243); conditions: primary human B cells with PBMC
How it was run: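 Measures secreted IL-17F from a human B cell plus PBMC co-culture at 24 h post-dose by Luminex xMAP, with DMSO defining baseline activity.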

[4] = read-out: Actin alpha 1 (ACTA1), ACTA1 (gene 58); test: BSK_MyoF_ACTA1: BioMAP Diversity Plus: MyoF Assay for Actin alpha 1 (ACTA1) Biomarker Activity (AID 2284244); conditions: primary human lung fibroblasts
How it was run: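 Lung fibroblasts, human primary, 24 h compound exposure → a-SMA ELISA. Positive-direction fit vs DMSO control.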

[5] = read-out: Interleukin 2 (IL2), IL2 (gene 3558); test: BSK_BT_xIL2: BioMAP Diversity Plus: BT Assay for Interleukin 2 (IL2) Biomarker Activity (AID 2284245); conditions: primary human B cells with PBMC
How it was run: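 B cell + PBMC co-culture (human primary), compound added, 24 h incubation; secreted IL-2 measured multiplexed on Luminex xMAP; gain-of-signal fit vs DMSO.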

[6] = read-out: Basic fibroblast growth factor (bFGF), FGF2 (gene 2247); test: BSK_MyoF_bFGF: BioMAP Diversity Plus: MyoF Assay for Basic fibroblast growth factor (bFGF) Biomarker Activity (AID 2284246); conditions: primary human lung fibroblasts
How it was run: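 ELISA-measured bFGF level serves as the read-out, taken 24 h after chemical dosing of human lung fibroblasts. Values represent signal gain over the DMSO negative control.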

[7] = read-out: Collagen IV, COL4A1 (gene 1282); test: BSK_MyoF_CollagenIV: BioMAP Diversity Plus: MyoF Assay for Collagen IV Biomarker Activity (AID 2284247); conditions: primary human lung fibroblasts
How it was run: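 Steps: dose human lung fibroblasts; culture 24 h; quantify Collagen IV by ELISA; fit increase versus DMSO control. Parallel SRB total-protein staining (0.1% SRB after 10% TCA fixation, 560 nm) tracks overt cytotoxicity.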

[8] = read-out: Monokine induced gamma interferon (MIG), CXCL9 (gene 4283); test: BSK_KF3CT_MIG: BioMAP Diversity Plus: KF3CT Assay for Monokine induced gamma interferon (MIG) Biomarker Activity (AID 2284248); conditions: primary human keratinocytes with fibroblasts
How it was run: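 The assay uses a co-culture of human keratinocytes and foreskin fibroblasts. Measurement occurs 24 hours after dosing, with MIG detected by ELISA and the DMSO control as baseline.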

[9] = read-out: Vascular cell adhesion molecule 1 (VCAM1), VCAM1 (gene 7412); test: BSK_BF4T_VCAM1: BioMAP Diversity Plus: BF4T Assay for Vascular cell adhesion molecule 1 (VCAM1) Biomarker Activity (AID 2284249); conditions: primary human bronchial epithelial cells with fibroblasts
How it was run: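 Human bronchial epithelial cell and dermal fibroblast co-culture exposed 24 h. VCAM-1 measured by ELISA; parallel SRB total-protein staining for cytotoxicity. Fitted in positive direction relative to DMSO.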

[10] = read-out: Collagen I, COL1A1 (gene 1277); test: BSK_hDFCGF_CollagenI: BioMAP Diversity Plus: hDFCGF Assay for Collagen I Biomarker Activity (AID 2284250); conditions: primary human foreskin fibroblasts
How it was run: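 Human skin primary fibroblasts dosed with test chemical, harvested at 24 h, Collagen I quantified by ELISA; parallel SRB staining (0.1% SRB after 10% TCA fixation, 560 nm) tracked cytotoxicity.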

[11] = read-out: Interferon-inducible T-cell alpha chemoattractant (ITAC), CXCL11 (gene 6373); test: BSK_hDFCGF_ITAC: BioMAP Diversity Plus: hDFCGF Assay for Interferon-inducible T-cell alpha chemoattractant (ITAC) Biomarker Activity (AID 2284251); conditions: primary human foreskin fibroblasts
How it was run: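 ELISA readout of I-TAC after 24 h chemical exposure; human dermal foreskin fibroblast primary cells. Positive-direction fitting vs DMSO baseline. Parallel SRB total-protein staining (0.1% SRB after 10% TCA fixation, 560 nm) flags cytotoxicity.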

[12] = read-out: Plasminogen activator inhibitor-1 (PAI1), SERPINE1 (gene 5054); test: BSK_KF3CT_PAI1: BioMAP Diversity Plus: KF3CT Assay for Plasminogen activator inhibitor-1 (PAI1) Biomarker Activity (AID 2284252); conditions: primary human keratinocytes with fibroblasts
How it was run: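 ELISA read-out of PAI-1 taken 24 h after chemical treatment of a human skin primary co-culture of keratinocytes and foreskin fibroblasts. Increases over DMSO-treated wells defined activity.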

[13] = read-out: Interleukin-8 (IL8), CXCL8 (gene 3576); test: BSK_KF3CT_IL8: BioMAP Diversity Plus: KF3CT Assay for Interleukin-8 (IL8) Biomarker Activity (AID 2284254); conditions: primary human keratinocytes with fibroblasts
How it was run: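 ELISA detection of IL-8 from a human skin co-culture, keratinocytes with foreskin fibroblasts, at 24 h following chemical exposure, with gain of signal scored against DMSO controls.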

[14] = read-out: Macrophage Inflammatory Protein-1 Alpha (MIP1a), CCL3 (gene 6348); test: BSK_IMphg_MIP1a: BioMAP Diversity Plus: IMphg Assay for Macrophage Inflammatory Protein-1 Alpha (MIP1a) Biomarker Activity (AID 2284255); conditions: primary human endothelial cells with macrophages
How it was run: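 Co-culture of human venular endothelial cells and macrophages exposed to compounds for 24 h; MIP-1a measured by ELISA relative to DMSO. Cytotoxicity assessed in parallel cultures by sulforhodamine B total-protein staining at 560 nm.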

[15] = read-out: Plasminogen activator inhibitor-1 (PAI1), SERPINE1 (gene 5054); test: BSK_MyoF_PAI1: BioMAP Diversity Plus: MyoF Assay for Plasminogen activator inhibitor-1 (PAI1) Biomarker Activity (AID 2284256); conditions: primary human lung fibroblasts;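 further: PAI-1 protein level measured by ELISA in fibroblast cultures; PAI-1 read 24 h after compound addition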
How it was run: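 Activity reflects increased PAI-1, determined by ELISA and compared with DMSO, in human lung fibroblasts treated for 24 h.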

[16] = read-out: CD69, CD69 (gene 969); test: BSK_IMphg_CD69: BioMAP Diversity Plus: IMphg Assay for CD69 Biomarker Activity (AID 2284257); conditions: primary human endothelial cells with macrophages
How it was run: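 Human venular endothelial cells co-cultured with macrophages; CD69 quantified by ELISA 24 h after compound addition. Activity fitted in the positive direction relative to DMSO baseline; cytotoxicity tracked in parallel cultures via SRB total-protein staining.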

[17] = read-out: Eotaxin 3, CCL26 (gene 10344); test: BSK_BF4T_Eotaxin3: BioMAP Diversity Plus: BF4T Assay for Eotaxin 3 Biomarker Activity (AID 2284258); conditions: primary human bronchial epithelial cells with fibroblasts
How it was run: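 Co-culture of human bronchial epithelial cells and dermal fibroblasts, exposed to chemicals for 24 h versus DMSO. Eotaxin-3 quantified by ELISA; cytotoxicity checked in parallel cultures by sulforhodamine B total-protein staining.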

[18] = read-out: Monocyte Chemoattractant Protein-1 (MCP1), CCL2 (gene 6347); test: BSK_BF4T_MCP1: BioMAP Diversity Plus: BF4T Assay for Monocyte Chemoattractant Protein-1 (MCP1) Biomarker Activity (AID 2284259); conditions: primary human bronchial epithelial cells with fibroblasts
How it was run: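 Co-culture of bronchial epithelial cells and dermal fibroblasts dosed with chemical; MCP-1 measured by ELISA 24 h later. Activity fitted in positive direction versus DMSO; cytotoxicity checked by SRB staining in parallel cultures.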

[19] = CCTE_Mundy_HCI_hNP1_CellTiter: CCTE's Cell Titer-Glo 2 Assay in human neuroprogenitor cells for Viability, Mundy Lab (AID 2284241; active means hit-call score of the fitted dose curve at least 0.9, where 1 is the maximum)
How it was run: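 Measures ATP content in human neural progenitors derived from WA09 embryonic cells. Read-out at 26.5 hours after dosing, with DMSO serving as the negative control and baseline.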

[20] = read-out: Monocyte Chemoattractant Protein-1 (MCP1), CCL2 (gene 6347); test: BSK_IMphg_MCP1: BioMAP Diversity Plus: IMphg Assay for Monocyte Chemoattractant Protein-1 (MCP1) Biomarker Activity (AID 2284253); conditions: primary human endothelial cells with macrophages
How it was run: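 Human venular endothelial cells co-cultured with macrophages; MCP-1 measured by ELISA 24 hours post-dose and fitted against DMSO. Cytotoxicity monitored by SRB total-protein staining in parallel cultures.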

Measured: AC50

O=S(=O)(Cl)C(F)(F)C(F)(F)C(F)(F)C(F)(F)C(F)(F)C(F)(F)C(F)(F)C(F)(F)F
inactive: [1] | [3] | [4] | [5] | [6] | [8] | [9] | [10] | [11] | [13] | [14] | [15] | [16]
active: [2] 30 µM and 41.1 µM | [7] 41.1 µM and 30.1 µM | [9] 30 µM | [12] 25 µM and 22.1 µM | [16] 15.1 µM | [17] 28.3 µM and 19.5 µM | [18] 46.5 µM and 43.3 µM

CO[Si](C)(CCC(F)(F)C(F)(F)C(F)(F)C(F)(F)C(F)(F)C(F)(F)F)OC
not listed: [19] | [20]
inactive: all other assays above

OCCCCC(F)(F)C(F)(F)C(F)(F)C(F)(F)F
inactive: [1] | [2] | [19] | [3] | [4] | [5] | [6] | [7] | [8] | [9] | [10] | [11] | [12] | [13] | [14] | [15] | [16] | [17] | [18]
active: [3] 21.7 µM

O=C(O)C(F)(F)C(F)(F)C(F)(F)C(F)(F)C(F)(F)C(F)(F)C(F)F
inactive: [1] | [2] | [3] | [4] | [5] | [6] | [7] | [8] | [9] | [10] | [11] | [12] | [13] | [14] | [15] | [16] | [17] | [18]
active: [4] 232 nM | [11] 577 nM | [13] 17.2 µM

NCC(F)(F)C(F)(F)C(F)(F)C(F)(F)C(F)(F)C(F)(F)F
not listed: [19]
inactive: all other assays above
